From PubChem BioAssay

Experiments:
[1] = target: Tumor necrosis factor receptor superfamily member 10B (Homo sapiens) (UniProt O14763); test: caspase-8 TRAIL sensitization, hit retest, confirmation, cell-based, NB7+caspase-8, with/without TRAIL, luminescence panel (AID 651596); conditions: NB7 neuroblastoma + caspase-8, TRAIL sensitization, luminescence viability, with TRAIL, mean of runs, at 10 µM, stronger effect = higher value
[2] = as above; conditions: NB7 neuroblastoma + caspase-8, without TRAIL, luminescence viability, without TRAIL, mean of runs, at 10 µM

Tumor necrosis factor receptor superfamily member 10B (Homo sapiens), sequence (O14763 whole entry, looked up): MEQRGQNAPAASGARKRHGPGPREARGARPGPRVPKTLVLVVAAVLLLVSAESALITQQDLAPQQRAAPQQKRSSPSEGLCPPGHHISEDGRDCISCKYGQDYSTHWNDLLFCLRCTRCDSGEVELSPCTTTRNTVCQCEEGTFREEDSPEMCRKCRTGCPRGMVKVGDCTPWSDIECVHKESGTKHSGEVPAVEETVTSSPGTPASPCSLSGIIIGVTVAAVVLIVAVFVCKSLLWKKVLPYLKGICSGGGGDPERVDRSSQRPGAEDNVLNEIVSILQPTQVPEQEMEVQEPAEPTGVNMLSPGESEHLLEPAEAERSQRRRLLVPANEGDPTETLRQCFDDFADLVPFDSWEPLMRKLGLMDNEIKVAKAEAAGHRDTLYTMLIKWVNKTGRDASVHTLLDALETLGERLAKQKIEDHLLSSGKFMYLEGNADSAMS

Row | SMILES | activity [1] [%] | activity [2] [%]
1 | O=C(/C(=C/c1ccc(Cl)cc1)c1nc2ccccc2[nH]1)c1ccccc1 | 84.1 | 85.1
2 | CN(C(=O)c1ccco1)c1nc2c(s1)CCCC2 | 58.4 | 60.5
3 | Cc1ccc(/C=N/Nc2nnc(Cl)c3ccccc23)cc1 | 82.6 | 73.8
4 | O=c1c(-c2ccc3c(c2)OCCO3)coc2cc(OC3OC(CO)C(O)C(O)C3O)ccc12 (centres undefined) | 51.8 | 53.9
5 | COc1cccc(C(=O)Cn2c(=N)n(C)c3ccccc32)c1 | 65.8 | 66.2
6 | CCC(C)c1ccc(-c2cc(C(=O)OCC(=O)Nc3cc(C)on3)c3ccccc3n2)cc1 (centres undefined) | 85.1 | 85.7
7 | O=C(OCc1cc(=O)oc2cc(O)ccc12)c1cc(S(=O)(=O)N2CCOCC2)ccc1F | 84.1 | 70.9
